# Activity calls are given as the source filed them. How the source made its calls: active means hit-call score of the fitted dose curve at least 0.9, where 1 is the maximum; inactive means score below 0.9.
# Key:
# [1] = read-out: Tissue Factor, F3 (gene 2152); experiment: BSK_CASM3C_TissueFactor: BioMAP Diversity Plus: CASM3C Assay for Tissue Factor Biomarker Activity (AID 2283052); details: primary human coronary artery smooth muscle cells; actives raise or lower the signal;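 further: cell surface tissue factor protein level read by ELISA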
# [2] = read-out: Interferon-gamma inducible Protein 10 (IP10), CXCL10 (gene 3627); experiment: BSK_hDFCGF_IP10: BioMAP Diversity Plus: hDFCGF Assay for Interferon-gamma inducible Protein 10 (IP10) Biomarker Activity (AID 2283053); details: primary human foreskin fibroblasts; actives raise or lower the signal
# In short: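 Human foreskin fibroblast primary cells (hDFCGF system) were dosed with chemical and assayed at 24 h; IP-10 measured by ELISA. Activity fitted bidirectionally relative to DMSO negative control as baseline.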
# [3] = read-out: Urokinase-type plasminogen activator receptor (uPAR), PLAUR (gene 5329); experiment: BSK_CASM3C_uPAR: BioMAP Diversity Plus: CASM3C Assay for Urokinase-type plasminogen activator receptor (uPAR) Biomarker Activity (AID 2283054); details: primary human coronary artery smooth muscle cells; actives raise or lower the signal;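 further: cell-surface uPAR protein level quantified by ELISA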
# [4] = read-out: Vascular cell adhesion molecule 1 (VCAM1), VCAM1 (gene 7412); experiment: BSK_CASM3C_VCAM1: BioMAP Diversity Plus: CASM3C Assay for Vascular cell adhesion molecule 1 (VCAM1) Biomarker Activity (AID 2283055); details: primary human coronary artery smooth muscle cells; actives raise or lower the signal;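 further: VCAM-1 protein level quantified by ELISA on the cells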
# [5] = read-out: Collagen III, COL3A1 (gene 1281); experiment: BSK_hDFCGF_CollagenIII: BioMAP Diversity Plus: hDFCGF Assay for Collagen III Biomarker Activity (AID 2283056); details: primary human foreskin fibroblasts; actives raise or lower the signal
# In short: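 ELISA read-out of collagen III from human skin fibroblast cultures sampled 24 h post-dosing. Values were derived by bidirectional fitting relative to the DMSO vehicle control.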
# [6] = read-out: Interleukin-8 (IL8), CXCL8 (gene 3576); experiment: BSK_hDFCGF_IL8: BioMAP Diversity Plus: hDFCGF Assay for Interleukin-8 (IL8) Biomarker Activity (AID 2283058); details: primary human foreskin fibroblasts; actives raise or lower the signal
# In short: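 Cells used are human skin primary fibroblasts. Chemical is added, cultures run 24 h, then IL-8 is quantified by ELISA, and gain or loss versus DMSO control is fitted in both directions.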
# [7] = BSK_hDFCGF_Proliferation: Cell Proliferation Assessment in the BioMAP Diversity Plus: hDFCGF Assay (AID 2283059); details: primary human foreskin fibroblasts;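 further: curves fitted for both rise and fall of signal versus DMSO baseline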
# In short: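 Steps: dose primary human dermal fibroblasts (foreskin); […] fix in 10% TCA; stain with 0.1% SRB; read 560 nm; fit gain or loss of signal against DMSO.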
# [8] = BSK_hDFCGF_SRB: Viability Assessment in the BioMAP Diversity Plus: hDFCGF Assay (AID 2283061); details: primary human foreskin fibroblasts;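 further: cells exposed to compound for 24 h before the read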
# In short: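 Readout is SRB absorbance at 560 nm, reflecting total protein in parallel cultures of human foreskin fibroblasts harvested 24 h after chemical dosing. Activity was fitted bidirectionally relative to DMSO.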
# [9] = read-out: Monokine induced gamma interferon (MIG), CXCL9 (gene 4283); experiment: BSK_hDFCGF_MIG: BioMAP Diversity Plus: hDFCGF Assay for Monokine induced gamma interferon (MIG) Biomarker Activity (AID 2283063); details: primary human foreskin fibroblasts; actives raise or lower the signal
# In short: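 Chemicals were added to primary human foreskin fibroblast cultures, which were sampled 24 h later. MIG levels were then quantified by ELISA and responses fitted in both directions relative to DMSO.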
# [10] = read-out: Matrix Metallopeptidase 1 (MMP1), MMP1 (gene 4312); experiment: BSK_hDFCGF_MMP1: BioMAP Diversity Plus: hDFCGF Assay for Matrix Metallopeptidase 1 (MMP1) Biomarker Activity (AID 2283064); details: primary human foreskin fibroblasts; actives raise or lower the signal
# In short: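 Primary human foreskin fibroblasts exposed to chemicals for 24 h; MMP1 measured by ELISA. Cytotoxicity tracked by SRB staining in parallel cultures; bidirectional fit relative to DMSO.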
# [11] = read-out: Vascular cell adhesion molecule 1 (VCAM1), VCAM1 (gene 7412); experiment: BSK_hDFCGF_VCAM1: BioMAP Diversity Plus: hDFCGF Assay for Vascular cell adhesion molecule 1 (VCAM1) Biomarker Activity (AID 2283065); details: primary human foreskin fibroblasts; actives raise or lower the signal;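 on AC50: VCAM-1 protein level quantified by ELISA after 24 h chemical exposure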
# In short: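 Human foreskin fibroblast primary cells, chemical exposure 24 h; VCAM-1 by ELISA; bidirectional fit, DMSO = negative control/baseline.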
# [12] = read-out: Plasminogen activator inhibitor-1 (PAI1), SERPINE1 (gene 5054); experiment: BSK_hDFCGF_PAI1: BioMAP Diversity Plus: hDFCGF Assay for Plasminogen activator inhibitor-1 (PAI1) Biomarker Activity (AID 2283066); details: primary human foreskin fibroblasts; actives raise or lower the signal
# In short: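 Human foreskin fibroblasts in the hDFCGF system were dosed with compound for 24 h; PAI-1 was quantified by ELISA. Bidirectional curve fitting used DMSO as negative control and baseline.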
# [13] = read-out: Intercellular Adhesion Molecule 1 (ICAM1), ICAM1 (gene 3383); experiment: BSK_KF3CT_ICAM1: BioMAP Diversity Plus: KF3CT Assay for Intercellular Adhesion Molecule 1 (ICAM1) Biomarker Activity (AID 2283067); details: primary human keratinocytes with fibroblasts; actives raise or lower the signal
# In short: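 ICAM-1 levels are measured by ELISA 24 h after dosing a primary human co-culture of keratinocytes and foreskin fibroblasts. Activity in either direction is fitted relative to DMSO vehicle.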
# [14] = read-out: Interferon-gamma inducible Protein 10 (IP10), CXCL10 (gene 3627); experiment: BSK_KF3CT_IP10: BioMAP Diversity Plus: KF3CT Assay for Interferon-gamma inducible Protein 10 (IP10) Biomarker Activity (AID 2283068); details: primary human keratinocytes with fibroblasts; actives raise or lower the signal
# In short: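 KF3CT co-culture (keratinocytes + foreskin fibroblasts), 24 h compound, IP-10 by ELISA; bidirectional fit vs DMSO baseline.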
# [15] = BSK_KF3CT_SRB: Viability Assessment in the BioMAP Diversity Plus: KF3CT Assay (AID 2283069); details: primary human keratinocytes with fibroblasts;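 further: total protein by sulforhodamine B staining as a cytotoxicity measure; read 24 h after compound addition; fitted for both signal gain and loss against DMSO baseline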
# In short: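 Human keratinocyte and foreskin fibroblast co-culture exposed to chemical for 24 h. Total protein measured in parallel cultures by 0.1% sulforhodamine B staining after 10% TCA fixation, read at 560 nm; bidirectional fit relative to DMSO.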
# [16] = read-out: Interleukin-1 alpha (IL1a), IL1A (gene 3552); experiment: BSK_KF3CT_IL1a: BioMAP Diversity Plus: KF3CT Assay for Interleukin-1 alpha (IL1a) Biomarker Activity (AID 2283070); details: primary human keratinocytes with fibroblasts; actives raise or lower the signal
# In short: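 Primary human keratinocyte plus foreskin fibroblast co-culture, dosed and measured at 24 h in 96-well plates. IL-1a level quantified by ELISA; bidirectional fit relative to DMSO.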
# [17] = read-out: TIMP metallopeptidase inhibitor 2 (TIMP2), TIMP2 (gene 7077); experiment: BSK_KF3CT_TIMP2: BioMAP Diversity Plus: KF3CT Assay for TIMP metallopeptidase inhibitor 2 (TIMP2) Biomarker Activity (AID 2283071); details: primary human keratinocytes with fibroblasts; actives raise or lower the signal
# In short: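 Human primary keratinocyte/foreskin fibroblast co-culture dosed with chemical and sampled at 24 h. TIMP-2 levels quantified by ELISA; bidirectional fitting against DMSO negative control as baseline.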
# [18] = read-out: TIMP metallopeptidase inhibitor 1 (TIMP1), TIMP1 (gene 7076); experiment: BSK_hDFCGF_TIMP1: BioMAP Diversity Plus: hDFCGF Assay for TIMP metallopeptidase inhibitor 1 (TIMP1) Biomarker Activity (AID 2283062); details: primary human foreskin fibroblasts; actives raise or lower the signal
# In short: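 Human skin fibroblasts (primary), hDFCGF system; compound exposure 24 h; TIMP-1 by ELISA; bidirectional fit vs DMSO negative control; overt cytotoxicity by SRB in parallel wells.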
structure (smiles),measurement,setting,value
CCCCC(CC)COC(=O)c1ccccc1C(=O)O (stereo not drawn),outcome,[1],inactive
same,AC50,[2],11 µM (active)
same,outcome,[3],inactive
same,outcome,[4],inactive
same,outcome,[5],inactive
same,outcome,[6],inactive
same,outcome,[7],inactive
same,outcome,[8],inactive
same,AC50,[9],13.8 µM (active)
same,outcome,[10],inactive
same,AC50,[11],10.2 µM (active)
same,outcome,[12],inactive
same,outcome,[13],inactive
same,outcome,[14],inactive
same,outcome,[15],inactive
same,outcome,[16],inactive
same,outcome,[17],inactive
COC(=O)CSc1cc(N=c2sc(=O)n3n2CCCC3)c(F)cc1Cl,outcome,[1],inactive
same,outcome,[2],inactive
same,outcome,[3],inactive
same,outcome,[4],inactive
same,outcome,[5],inactive
same,outcome,[6],inactive
same,outcome,[7],inactive
same,outcome,[8],inactive
same,outcome,[18],inactive
same,outcome,[9],inactive
same,outcome,[10],inactive
same,outcome,[11],inactive
same,outcome,[12],inactive
same,outcome,[13],inactive
same,outcome,[14],inactive
same,outcome,[15],inactive
same,outcome,[16],inactive
same,outcome,[17],inactive
CCC(O)=C1C(=O)CC(C(=O)O)CC1=O (stereo not drawn),outcome,[1],inactive
same,outcome,[2],inactive
same,outcome,[3],inactive
same,outcome,[4],inactive
same,outcome,[5],inactive
same,outcome,[6],inactive
same,outcome,[7],inactive
same,outcome,[8],inactive
same,outcome,[9],inactive
same,outcome,[10],inactive
same,outcome,[11],inactive
same,outcome,[12],inactive
same,outcome,[13],inactive
same,outcome,[14],inactive
same,outcome,[15],inactive
same,outcome,[16],inactive
same,outcome,[17],inactive
O=C(Nc1ccc([N+](=O)[O-])cc1Cl)c1cc(Cl)ccc1O,outcome,[1],inactive
same,AC50,[2],0.148 µM (active)
same,AC50,[3],0.148 µM (active)
same,outcome,[4],inactive
same,AC50,[5],0.148 µM (active)
same,outcome,[6],inactive
same,AC50,[7],0.148 µM (active)
same,AC50,[8],0.063 µM (active)
same,AC50,[9],0.148 µM (active)
same,AC50,[10],0.227 µM (active)
same,AC50,[11],0.148 µM (active)
same,AC50,[12],0.148 µM (active)
same,AC50,[13],1.24 µM (active)
same,AC50,[14],0.148 µM (active)
same,AC50,[15],0.148 µM (active)
same,AC50,[16],0.735 µM (active)
same,AC50,[17],0.436 µM (active)
CC(C)CCCCCCc1ccc(O)cc1,AC50,[1],26.9 µM (active)
same,AC50,[2],9.75 µM (active)
same,AC50,[3],31.8 µM (active)
same,AC50,[4],33.8 µM (active)
same,AC50,[5],9.95 µM (active)
same,AC50,[6],11.7 µM (active)
same,AC50,[7],7.24 µM (active)
same,AC50,[8],10.2 µM (active)
same,AC50,[9],8.13 µM (active)
same,AC50,[10],9.57 µM (active)
same,AC50,[11],9.07 µM (active)
same,AC50,[12],11.1 µM (active)
same,AC50,[13],7.58 µM (active)
same,AC50,[14],9.35 µM (active)
same,AC50,[15],5.35 µM (active)
same,AC50,[16],8.32 µM (active)
same,AC50,[17],6.18 µM (active)
O=C(O)C1(C(=O)Nc2ccc(Cl)cc2Cl)CC1,outcome,[1],inactive
same,outcome,[2],inactive
same,outcome,[3],inactive
same,outcome,[4],inactive
same,AC50,[5],24.5 µM (active)
same,outcome,[6],inactive
same,outcome,[7],inactive
same,outcome,[8],inactive
same,outcome,[9],inactive
same,outcome,[10],inactive
same,outcome,[11],inactive
same,outcome,[12],inactive
same,outcome,[13],inactive
same,outcome,[14],inactive
same,outcome,[15],inactive
same,outcome,[16],inactive
same,outcome,[17],inactive
O=C(O)c1ccccc1,outcome,[1],inactive
same,outcome,[2],inactive
same,outcome,[3],inactive
same,outcome,[4],inactive
same,outcome,[5],inactive
same,outcome,[6],inactive
same,outcome,[7],inactive
same,outcome,[8],inactive
same,outcome,[18],inactive
same,outcome,[9],inactive
same,outcome,[10],inactive
same,outcome,[11],inactive
same,outcome,[12],inactive
same,outcome,[13],inactive
same,outcome,[14],inactive
same,outcome,[15],inactive
same,outcome,[16],inactive
same,outcome,[17],inactive
COC(=O)c1ccc(I)cc1S(=O)(=O)NC(=O)Nc1nc(C)nc(OC)n1,outcome,[1],inactive
same,outcome,[2],inactive
same,outcome,[3],inactive
same,outcome,[4],inactive
same,outcome,[5],inactive
same,outcome,[6],inactive
same,outcome,[7],inactive
same,outcome,[8],inactive
same,outcome,[9],inactive
same,outcome,[10],inactive
same,outcome,[11],inactive
same,outcome,[12],inactive
same,outcome,[13],inactive
same,outcome,[14],inactive
same,outcome,[15],inactive
same,outcome,[16],inactive
same,outcome,[17],inactive
